BoNT-F LC inh: inhibitors of Botulinum neurotoxin F light chain protease; Multiplex microsphere protease cleavage assay, flow cytometry; inhibition, % at 10 µM; 0.22% of 360,000 active; in the data active = inhibition above about 35%, passing the limit was not always enough; inconclusive = no clear call, values can overlap the other calls
Anthrax LF prot: inhibitors of Bacillus anthracis lethal factor protease. 0.12% of 360,000 active. multiplex microsphere protease cleavage assay, LF. inhibition, % at 10 µM. P15917
Target sequence (P15917 whole entry, looked up): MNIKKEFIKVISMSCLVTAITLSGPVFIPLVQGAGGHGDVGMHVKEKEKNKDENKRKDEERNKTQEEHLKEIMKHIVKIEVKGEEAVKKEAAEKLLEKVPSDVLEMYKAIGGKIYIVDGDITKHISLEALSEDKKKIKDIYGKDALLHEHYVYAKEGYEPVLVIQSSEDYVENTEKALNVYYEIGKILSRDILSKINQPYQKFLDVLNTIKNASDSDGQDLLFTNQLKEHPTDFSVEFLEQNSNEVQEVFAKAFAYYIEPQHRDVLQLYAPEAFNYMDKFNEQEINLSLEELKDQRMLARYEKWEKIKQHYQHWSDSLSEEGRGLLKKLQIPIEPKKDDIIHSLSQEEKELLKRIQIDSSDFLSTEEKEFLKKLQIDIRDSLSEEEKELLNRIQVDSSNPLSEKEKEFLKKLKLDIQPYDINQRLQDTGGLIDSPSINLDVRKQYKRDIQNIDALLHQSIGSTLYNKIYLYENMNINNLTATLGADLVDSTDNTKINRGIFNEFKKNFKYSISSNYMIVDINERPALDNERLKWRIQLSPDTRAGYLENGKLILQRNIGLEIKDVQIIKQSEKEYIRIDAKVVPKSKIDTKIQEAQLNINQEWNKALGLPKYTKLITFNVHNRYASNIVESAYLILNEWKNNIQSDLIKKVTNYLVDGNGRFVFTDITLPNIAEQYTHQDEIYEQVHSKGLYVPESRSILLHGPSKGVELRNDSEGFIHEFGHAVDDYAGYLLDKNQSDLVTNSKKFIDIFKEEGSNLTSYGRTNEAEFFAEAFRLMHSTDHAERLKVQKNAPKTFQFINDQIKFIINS
BoNT-A LC inh2: inhibitors of Botulinum neurotoxin A light chain protease; multiplex microsphere protease substrate cleavage, flow cytometry; inhibition, % at 10 µM; 0.17% of 360,000 active
Autofluor counter: compound fluorescence in toxin protease inhibitor counterscreen; 3.1% of 360,000 active; fluorescence intensity (test concentration not listed); compound autofluorescence counterscreen, microsphere flow cytometry; hits give high values; AID 624483; in the data active = fluorescence intensity above about 16000; inconclusive = no clear call, values can overlap the other calls
Hits are given with their value. In the library only some 3.5% were active in any assay of this set; here they are far more common. Rule as the data show it, unless noted: active = inhibition above about 30%; inconclusive = no clear call, values can overlap the other calls; inactive = below that.

For CCOCCCNC(=O)c1c(C)c(C(=O)OCC)n(C)c1C the results were BoNT-F LC inh inactive, Anthrax LF prot inactive, BoNT-A LC inh2 inconclusive and Autofluor counter 18479.
Screening Cc1nc2ncccn2c1-c1csc(Nc2ccccc2)n1 returned BoNT-F LC inh 38, Anthrax LF prot inactive, BoNT-A LC inh2 inactive and Autofluor counter inactive.
`Cc1cc(/C=C2\C(=O)NC(=S)N(C)C2=O)c(C)n1C1CCCCC1` gave BoNT-F LC inh inactive, Anthrax LF prot inactive, BoNT-A LC inh2 inactive and Autofluor counter inactive.
`O=C(NCc1ccc(OC(F)(F)F)cc1)c1cccc2c1C(=O)c1ccc(N3CCCC3)cc1S2(=O)=O` gave BoNT-F LC inh inactive, Anthrax LF prot inactive, BoNT-A LC inh2 inactive and Autofluor counter inactive.
For c1ccc(OCc2nc(-c3cccs3)no2)cc1 the results were BoNT-F LC inh inactive, Anthrax LF prot inactive, BoNT-A LC inh2 inactive and Autofluor counter 19681.
`COc1ccc2oc(C(=O)OCC(=O)N3CCN(S(=O)(=O)c4ccc(C)cc4)CC3)c(C)c2c1` gave BoNT-F LC inh inactive, Anthrax LF prot inactive, BoNT-A LC inh2 inactive and Autofluor counter inactive.
Screening c1ccc(OCCn2cnc3ccccc32)cc1 returned BoNT-F LC inh inactive, Anthrax LF prot inactive, BoNT-A LC inh2 inconclusive and Autofluor counter 17262.
Screening COc1ncnc2c1ncn2CC1COC(C)(C)O1 (stereo not given) returned BoNT-F LC inh inconclusive, Anthrax LF prot inactive, BoNT-A LC inh2 inactive and Autofluor counter inactive.
Screening O=S(=O)(NCc1ccco1)c1ccc(S(=O)(=O)N2CCCCC2)cc1 returned BoNT-F LC inh inactive, Anthrax LF prot inactive, BoNT-A LC inh2 inactive and Autofluor counter 23145.
For COc1ccc(CCn2c(N3CCN(C)CC3)nc3c2c(=O)[nH]c(=O)n3C)cc1 the results were BoNT-F LC inh inactive, Anthrax LF prot inactive, BoNT-A LC inh2 inactive and Autofluor counter inactive.
Screening COc1ccc(C2=Nc3ccccc3NC(=O)C2N(Cc2ccccc2)C(=O)C2=NNC(=O)CC2)cc1 (stereo not given) returned BoNT-F LC inh inactive, Anthrax LF prot inactive, BoNT-A LC inh2 inactive and Autofluor counter inactive.
`Clc1ccc(Cn2nnc(-c3ccc(N4CCOCC4)cc3)n2)cc1` gave BoNT-F LC inh inactive, Anthrax LF prot inactive, BoNT-A LC inh2 inactive and Autofluor counter inactive.
For c1csc(-c2nnc3ccccn23)c1 the results were BoNT-F LC inh inactive, Anthrax LF prot inactive, BoNT-A LC inh2 inconclusive and Autofluor counter 18537.
For Cc1ccccc1-n1sc2cc(F)ccc2c1=O the results were BoNT-F LC inh inactive, Anthrax LF prot inactive, BoNT-A LC inh2 89 and Autofluor counter inactive.
O=C(CNS(=O)(=O)c1ccc(Cl)c(C(F)(F)F)c1)NC1CCCCC1 was read as BoNT-F LC inh inactive, Anthrax LF prot inactive, BoNT-A LC inh2 inactive and Autofluor counter inactive.
Cc1nn(-c2ccccc2)c(C)c1C(=O)Nc1nnc(-c2ccco2)o1 was read as BoNT-F LC inh inactive, Anthrax LF prot inactive, BoNT-A LC inh2 inactive and Autofluor counter 20671.
For COc1ccc(C2CC(c3cccc([N+](=O)[O-])c3)=NN2/C(C)=C/C(C)=O)cc1 (stereo not given) the results were BoNT-F LC inh 77.0, Anthrax LF prot inactive, BoNT-A LC inh2 inactive and Autofluor counter 54573.
O=S(=O)(N1CCCCCC1)N1CCN(S(=O)(=O)N2CCCCC2)CC1 was read as BoNT-F LC inh inactive, Anthrax LF prot inactive, BoNT-A LC inh2 inactive and Autofluor counter 19718.
`COc1ccc(OC)c(NC(=O)c2ccccc2SC)c1` gave BoNT-F LC inh inactive, Anthrax LF prot inactive, BoNT-A LC inh2 inactive and Autofluor counter 16141.
Screening CCN(CC)C(=O)c1ccc2c(=O)n(Cc3ccc4c(c3)OCO4)c(=S)[nH]c2c1 returned BoNT-F LC inh inactive, Anthrax LF prot inactive, BoNT-A LC inh2 inactive and Autofluor counter inactive.
For CC1(C(=O)NS(=O)(=O)c2cccc(C#N)c2)CCN1C(=O)c1ccc(C2CCCCC2)cc1 (stereo not given) the results were BoNT-F LC inh inactive, Anthrax LF prot inactive, BoNT-A LC inh2 inactive and Autofluor counter inactive.
Screening CCCc1cc(Nc2c(C)n(C)n(-c3ccccc3)c2=O)n2c(nc3ccccc32)c1C#N returned BoNT-F LC inh inactive, Anthrax LF prot inactive, BoNT-A LC inh2 inactive and Autofluor counter 22932.
Cc1cc(C(F)(F)F)nn1CCCNC(=O)c1cnccn1 was read as BoNT-F LC inh inactive, Anthrax LF prot inactive, BoNT-A LC inh2 inconclusive and Autofluor counter 23254.
Screening CCCCn1nnnc1C(c1ccccc1)N1CCN(c2ccc(C)cc2)CC1 (stereo not given) returned BoNT-F LC inh inactive, Anthrax LF prot inactive, BoNT-A LC inh2 inactive and Autofluor counter inactive.
CNc1oc(Cc2cccc3ccccc23)nc1C#N was read as BoNT-F LC inh inactive, Anthrax LF prot inactive, BoNT-A LC inh2 inactive and Autofluor counter 17571.
Cn1ncc2cc(NC(=S)NC(=O)c3ccccc3)ccc21 was read as BoNT-F LC inh inactive, Anthrax LF prot inactive, BoNT-A LC inh2 inactive and Autofluor counter 17054.
Screening Cc1nn(CCC(=O)NNC(=S)Nc2ccc(F)cc2)c(C)c1[N+](=O)[O-] returned BoNT-F LC inh inactive, Anthrax LF prot inactive, BoNT-A LC inh2 inactive and Autofluor counter 22117.
Screening CCn1nc(C)c(/C=C/C(=O)Nc2ccc(C)cc2C)c1C returned BoNT-F LC inh 39, Anthrax LF prot inactive, BoNT-A LC inh2 inactive and Autofluor counter inactive.
For CN1C(=O)C2C=CC1C1C(=O)N(c3ccccc3)C(=O)C21 (stereo not given) the results were BoNT-F LC inh inactive, Anthrax LF prot inactive, BoNT-A LC inh2 inactive and Autofluor counter 21330.
O=C1N(Cc2ccccc2)c2ccccc2OC1(F)F was read as BoNT-F LC inh inactive, Anthrax LF prot inactive, BoNT-A LC inh2 inactive and Autofluor counter inactive.
For Cc1ccc(Sc2ncccc2C(=O)N(C)Cc2cccs2)c(C)c1 the results were BoNT-F LC inh inactive, Anthrax LF prot inactive, BoNT-A LC inh2 inactive and Autofluor counter inactive.
`C[C@H](O)[C@@H]1C(=O)N2CCc3ccc(N4CCN(C)CC4)cc3[C@@H]2C[C@@H]1N(C)C(=O)c1ccco1` gave BoNT-F LC inh inactive, Anthrax LF prot inactive, BoNT-A LC inh2 inactive and Autofluor counter inactive.
Screening Cc1ccccc1NC(=O)NCCCN1CCCC1 returned BoNT-F LC inh inactive, Anthrax LF prot inactive, BoNT-A LC inh2 inconclusive and Autofluor counter 22559.
Screening COC(=O)[C@@]12CCCCN1[C@H](c1ccc(-c3ccc(F)cc3)cc1)[C@@H]1C(=O)N(C)C(=O)[C@@H]12 returned BoNT-F LC inh inactive, Anthrax LF prot inactive, BoNT-A LC inh2 inactive and Autofluor counter inactive.
`C[C@@]12C(=O)N(CCO)CC(=O)N1[C@H](/C=C/c1ccccc1)[C@@H]1C(=O)N(c3ccccc3)C(=O)[C@@H]12` gave BoNT-F LC inh inactive, Anthrax LF prot inactive, BoNT-A LC inh2 inactive and Autofluor counter inactive.
Screening CCOc1ccc(NC(=S)NCc2ccc3[nH]c(C)cc3c2)cc1 returned BoNT-F LC inh inactive, Anthrax LF prot inactive, BoNT-A LC inh2 inactive and Autofluor counter inactive.
O=C1c2ccccc2C(O)(c2ccccc2)N1c1ccncc1 (stereo not given) was read as BoNT-F LC inh inconclusive, Anthrax LF prot inactive, BoNT-A LC inh2 inactive and Autofluor counter inactive.
Screening Cc1cc(NC(=O)c2cc(C)on2)no1 returned BoNT-F LC inh inactive, Anthrax LF prot inactive, BoNT-A LC inh2 inactive and Autofluor counter 23413.
`COc1ccc(NC(=O)c2cnc(SC)nc2C)c(OC)c1` gave BoNT-F LC inh inactive, Anthrax LF prot inactive, BoNT-A LC inh2 inactive and Autofluor counter inactive.
